According to PubChem BioAssay (NCATS):
Inconclusive results are not listed. Calls of active or inactive are those of the source. Calls come from the whole dose curve; as a rule, active = well fitted inhibition curve with a large enough effect; inconclusive = small, poorly fitted or top-dose-only effect; inactive = flat fitted curve, though single readings scatter.

Assays:
[1] = qHTS profiling for inhibitors of Plasmodium falciparum proliferation (AID 504749);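 note: 0% = DMSO vehicle and full inhibition = artemisinin control; nearly all actives have a fitted effect of over 60% in size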; settings: P. falciparum in erythrocytes, SYBR Green DNA, 72 h
In short: (§1)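 Fluorescence of SYBR Green-bound parasite DNA, read at 485/535 nm, served as the growth measure. Infected erythrocytes were cultured with compound 72 h; artemisinin (0.29 uM) and DMSO wells defined the normalization range.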

3D7 = test: as above; settings: P. falciparum in erythrocytes, SYBR Green DNA, 72 h; series mostly up to 28.7 µM
In short: as §1

7G8 = test: as above; settings: P. falciparum in erythrocytes, SYBR Green DNA, 72 h; series mostly up to 28.7 µM
In short: as §1

AA1029 = test: as above; settings: P. falciparum in erythrocytes, SYBR Green DNA, 72 h; series mostly up to 28.7 µM
In short: as §1

AS120 = test: as above; settings: P. falciparum in erythrocytes, SYBR Green DNA, 72 h; series mostly up to 28.7 µM
In short: as §1

ATS189 = test: as above; settings: P. falciparum in erythrocytes, SYBR Green DNA, 72 h; series mostly up to 28.7 µM
In short: as §1

ATS95 = test: as above; settings: P. falciparum in erythrocytes, SYBR Green DNA, 72 h; series mostly up to 28.7 µM
In short: as §1

C2A = test: as above; settings: P. falciparum in erythrocytes, SYBR Green DNA, 72 h; series mostly up to 28.7 µM
In short: as §1

CP185 = test: as above; settings: P. falciparum in erythrocytes, SYBR Green DNA, 72 h; series mostly up to 28.7 µM
In short: as §1

CP191 = test: as above; settings: P. falciparum in erythrocytes, SYBR Green DNA, 72 h; series mostly up to 28.7 µM
In short: as §1

CP192 = test: as above; settings: P. falciparum in erythrocytes, SYBR Green DNA, 72 h; series mostly up to 28.7 µM
In short: as §1

CP194 = test: as above; settings: P. falciparum in erythrocytes, SYBR Green DNA, 72 h; series mostly up to 28.7 µM
In short: as §1

CP201 = test: as above; settings: P. falciparum in erythrocytes, SYBR Green DNA, 72 h; series mostly up to 28.7 µM
In short: as §1

[2] = at 28.7 µM (top of the series), parasite line A
[3] = at 28.7 µM (top of the series), parasite line B

CC1CCN(CCCC(=O)c2ccc(F)cc2)CC1
inactive: activity, negative = inhibition [1, 2] 12.5% | activity, negative = inhibition [1, 3] 9.34% | Potency (3D7) | Potency (7G8) | Potency (AA1029) | Potency (AS120) | Potency (ATS189) | Potency (ATS95) | Potency (C2A) | Potency (CP185) | outcome (CP191) | outcome (CP192) | outcome (CP194) | outcome (CP201)

CC(=O)NS(=O)(=O)c1ccc(N)cc1
inactive: activity, negative = inhibition [1, 2] 6.18% | activity, negative = inhibition [1, 3] 10.5% | Potency (3D7) | Potency (7G8) | Potency (AA1029) | Potency (AS120) | Potency (ATS189) | Potency (ATS95) | Potency (C2A) | Potency (CP185) | outcome (CP191) | outcome (CP192) | outcome (CP194) | outcome (CP201)

CCN(CC)CCc1nc(-c2ccccc2)no1
inactive: activity, negative = inhibition ([1]; at 12.8 µM (top of the series), parasite line A) -7.93% | activity, negative = inhibition ([1]; at 12.8 µM (top of the series), parasite line B) -5.26% | Potency (3D7) | Potency (7G8) | Potency (AA1029) | Potency (AS120) | Potency (ATS189) | Potency (ATS95) | Potency (C2A) | Potency (CP185) | outcome (CP191) | outcome (CP192) | outcome (CP194) | outcome (CP201)

O=C(NCCCN1CCOCC1)c1ccc(Cl)cc1
inactive: activity, negative = inhibition [1, 2] 6.41% | activity, negative = inhibition [1, 3] 5.99% | Potency (3D7) | Potency (7G8) | Potency (AA1029) | Potency (AS120) | Potency (ATS189) | Potency (ATS95) | Potency (C2A) | Potency (CP185) | outcome (CP191) | outcome (CP192) | outcome (CP194) | outcome (CP201)

CN1C(C)(C)CCCC1(C)C
inactive: activity, negative = inhibition [1, 2] 8.89% | activity, negative = inhibition [1, 3] 5.87% | Potency (3D7) | Potency (7G8) | Potency (AA1029) | Potency (AS120) | Potency (ATS189) | Potency (ATS95) | Potency (C2A) | Potency (CP185) | outcome (CP191) | outcome (CP192) | outcome (CP194) | outcome (CP201)

COc1ccccc1OC(=O)Oc1ccccc1OC
inactive: activity, negative = inhibition [1, 2] -1.25% | activity, negative = inhibition [1, 3] 5.57% | Potency (3D7) | Potency (7G8) | Potency (AA1029) | Potency (AS120) | Potency (ATS189) | Potency (ATS95) | Potency (C2A) | Potency (CP185) | outcome (CP191) | outcome (CP192) | outcome (CP194) | outcome (CP201)

CCOC(N)=O
inactive: activity, negative = inhibition [1, 2] 8.86% | activity, negative = inhibition [1, 3] 9.69% | Potency (3D7) | Potency (7G8) | Potency (AA1029) | Potency (AS120) | Potency (ATS189) | Potency (ATS95) | Potency (C2A) | Potency (CP185) | outcome (CP191) | outcome (CP192) | outcome (CP194) | outcome (CP201)

O=C(O)Cc1cn(-c2ccccc2)nc1-c1ccc(Cl)cc1
inactive: activity, negative = inhibition [1, 2] 11.4% | activity, negative = inhibition [1, 3] 9.39% | Potency (3D7) | Potency (7G8) | Potency (AA1029) | Potency (AS120) | Potency (ATS189) | Potency (ATS95) | Potency (C2A) | Potency (CP185) | outcome (CP191) | outcome (CP192) | outcome (CP194) | outcome (CP201)

CCN(CC)C(=O)c1cccc(C)c1
inactive: activity, negative = inhibition [1, 2] 7.82% | activity, negative = inhibition [1, 3] 6.22% | Potency (3D7) | Potency (7G8) | Potency (AA1029) | Potency (AS120) | Potency (ATS189) | Potency (ATS95) | Potency (C2A) | Potency (CP185) | outcome (CP191) | outcome (CP192) | outcome (CP194) | outcome (CP201)

O=C(O)Cc1ccc(CCNS(=O)(=O)c2ccc(Cl)cc2)cc1
inactive: activity, negative = inhibition [1, 2] 5.99% | activity, negative = inhibition [1, 3] -5.95% | Potency (3D7) | Potency (7G8) | Potency (AA1029) | Potency (AS120) | Potency (ATS189) | Potency (ATS95) | Potency (C2A) | Potency (CP185) | outcome (CP191) | outcome (CP192) | outcome (CP194) | outcome (CP201)

CN1CCN(C(=O)C2CCCCC2)CC1
inactive: activity, negative = inhibition [1, 2] 0.439% | activity, negative = inhibition [1, 3] -13.4% | Potency (3D7) | Potency (7G8) | Potency (AA1029) | Potency (AS120) | Potency (ATS189) | Potency (ATS95) | Potency (C2A) | Potency (CP185) | outcome (CP191) | outcome (CP192) | outcome (CP194) | outcome (CP201)

C=CCNC(N)=S
inactive: activity, negative = inhibition [1, 2] 5.67% | activity, negative = inhibition [1, 3] -1.15% | Potency (3D7) | Potency (7G8) | Potency (AA1029) | Potency (AS120) | Potency (ATS189) | Potency (ATS95) | Potency (C2A) | Potency (CP185) | outcome (CP191) | outcome (CP192) | outcome (CP194) | outcome (CP201)

O=C(OOC(=O)c1ccccc1)c1ccccc1
inactive: activity, negative = inhibition [1, 2] -10.4% | activity, negative = inhibition [1, 3] 7.71% | Potency (3D7) | Potency (7G8) | Potency (AA1029) | Potency (AS120) | Potency (ATS189) | Potency (ATS95) | Potency (C2A) | Potency (CP185) | outcome (CP191) | outcome (CP192) | outcome (CP194) | outcome (CP201)

C[C@@H](N)C(=O)O
inactive: activity, negative = inhibition [1, 2] 26.2% | activity, negative = inhibition [1, 3] 15.6% | Potency (3D7) | Potency (7G8) | Potency (AA1029) | Potency (AS120) | Potency (ATS189) | Potency (ATS95) | Potency (C2A) | Potency (CP185) | outcome (CP191) | outcome (CP192) | outcome (CP194) | outcome (CP201)

Cn1c(=O)c2c(ncn2CCO)n(C)c1=O
inactive: activity, negative = inhibition [1, 2] 2.6% | activity, negative = inhibition [1, 3] -3.88% | Potency (3D7) | Potency (7G8) | Potency (AA1029) | Potency (AS120) | Potency (ATS189) | Potency (ATS95) | Potency (C2A) | Potency (CP185) | outcome (CP191) | outcome (CP192) | outcome (CP194) | outcome (CP201)

CCCCCCCCCCCCCCCCN
inactive: activity, negative = inhibition [1, 2] 0.565% | activity, negative = inhibition [1, 3] 3.84% | Potency (3D7) | Potency (7G8) | Potency (AA1029) | Potency (AS120) | Potency (ATS189) | Potency (ATS95) | Potency (C2A) | Potency (CP185) | outcome (CP191) | outcome (CP192) | outcome (CP194) | outcome (CP201)

COc1cc(O)cc(O)c1
inactive: activity, negative = inhibition [1, 2] 4.63% | activity, negative = inhibition [1, 3] -8.81% | Potency (3D7) | Potency (7G8) | Potency (AA1029) | Potency (AS120) | Potency (ATS189) | Potency (ATS95) | Potency (C2A) | Potency (CP185) | outcome (CP191) | outcome (CP192) | outcome (CP194) | outcome (CP201)
